ELG1 genotox: genotoxicity induction in ELG1-luciferase HEK293T cells; 330,000 compounds, 1.3% hits; HEK293T ELG1-luciferase reporter, luminescence, 16 h; Potency, µM (highest dose often 46 µM), for inactives: top-dose activity change, positive = activation, usual class: activators; note: % of control where 0% means no effect; nearly all actives have a fitted effect of over 60% in size
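Reporter readout depends on ELG1 protein level, which increases with genetic stress. After 16 hr compound exposure at 37 °C, luciferase activity was quantified using ONE-Glo.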
SMN2 splice up: increases expression of the SMN2 splice variant | HEK293 SMN2-luciferase splicing reporter, luminescence, 30-36 h | Potency, µM (titrated, usually from 46.1 µM), for inactives: top-dose activity change, positive = activation, usual class: activators | 210,000 compounds, 2.8% hits; note: % of control where 0% means no effect; nearly all actives have a fitted effect of over 55% in size
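HEK293 cells carry an SMN2 minigene-luciferase reporter in which exon 7 inclusion puts luciferase in frame. Cells were seeded at 2000 cells/well, attached for 10-12 hours, then exposed to compounds for 30-36 hours at 37C before ONE-Glo luminescence.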
FLuc counter: inhibits or activates purified firefly luciferase, miR-21 counter-screen; P08659; AID 588342; purified FLuc, Km substrates, luminescence inhibition; Potency, µM (highest dose often 57.5 µM), for inactives: top-dose activity change, negative = inhibition, hits mostly inhibitors; 360,000 compounds, 6.9% hits;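 note: plate controls were vehicle for no effect and reference inhibitor for full effect; nearly all actives have a fitted effect of over 55% in size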
Target sequence (P08659 whole entry, looked up): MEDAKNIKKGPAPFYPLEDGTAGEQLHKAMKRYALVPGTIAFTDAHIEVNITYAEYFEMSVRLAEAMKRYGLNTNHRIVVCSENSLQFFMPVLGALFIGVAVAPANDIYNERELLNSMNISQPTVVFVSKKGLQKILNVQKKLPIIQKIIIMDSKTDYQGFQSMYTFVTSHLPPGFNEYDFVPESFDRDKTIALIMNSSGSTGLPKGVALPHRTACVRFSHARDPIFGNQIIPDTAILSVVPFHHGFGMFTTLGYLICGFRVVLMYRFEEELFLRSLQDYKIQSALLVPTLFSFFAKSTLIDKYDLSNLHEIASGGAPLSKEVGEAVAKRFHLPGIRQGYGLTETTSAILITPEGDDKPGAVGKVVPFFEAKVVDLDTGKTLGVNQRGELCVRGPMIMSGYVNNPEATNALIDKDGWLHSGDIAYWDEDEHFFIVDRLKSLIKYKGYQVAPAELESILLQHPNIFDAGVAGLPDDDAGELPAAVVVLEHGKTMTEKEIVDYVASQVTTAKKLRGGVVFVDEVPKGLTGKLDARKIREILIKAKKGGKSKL
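Purified P. pyralis luciferase (10nM final) with 10uM D-luciferin and 10uM ATP (Km levels) in 50mM Tris acetate pH 7.5, 10mM Mg acetate, 0.01% Tween-20, 0.05% BSA; qHTS 6-point titration, ~60 µM downward; luminescence read.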
Luc counter: counter-screen: inhibitors of Kinase-Glo firefly luciferase | Potency, µM (titrated, usually from 38.3 µM), for the others: at the top dose activity change, negative = inhibition, usual class: inhibitors | Q27757 | Kinase-Glo luciferase, ATP luminescence, 8 min | 200,000 compounds, 0.28% hits; note: % is set by controls: 0 for no effect and ±100 for the full control effect; nearly all actives have a fitted effect of over 60% in size
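Compounds were added to a substrate mix at pH 7.2 (50 mM imidazole, 10 uM ATP, within the enzyme's linear range), followed by Kinase-Glo detection reagent; luminescence was measured after 8 minutes at ambient temperature.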
NPC1 promoter act: activators of NPC1 promoter; Huh7 NPC1 promoter luciferase reporter, 24 h; Potency, µM (titrated, usually from 9.22 µM), for the others: top-dose activation, actives largely listed as activators; 320,000 compounds, 2.4% hits; AID 485313; note: % of control where 0% means no effect; nearly all actives have a fitted effect of over 60% in size
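Luminescence from an NPC1 promoter-driven luciferase reporter in stably transfected Huh7 cells was measured after 24 h compound treatment at 37 °C, followed by 10 min ambient incubation with luciferase detection reagent.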
Rab9 prom act: activators of Rab9 promoter. Huh7 Rab9 promoter-luciferase reporter, luminescence, 24 h. Potency, µM (top dose mostly 9.22 µM), inactives show at the top dose activation, negative = inhibition, most hits filed as activators. 320,000 compounds, 2.8% hits. AID 485297; note: % of control where 0% means no effect; nearly all actives have a fitted effect of over 60% in size
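Cells were plated at 1500 per well in reduced-serum medium with 10% FBS and left 2 h. Compound in DMSO was then added for 24 h at 37 °C. Reporter signal was read by luminescence after 10 min with luciferase detection reagent.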
Numbers without * were called inactive; u = inconclusive; x = no result given; [ ] = another dose, or the depositor's remark. Shown are actives, neighbours in structure and some others; about 7.5% of the full set was active somewhere. Calls come from the whole dose curve; as a rule, active = well fitted curve in the direction sought with a large enough effect; inconclusive = small, poorly fitted or top-dose-only effect, or another doubt; inactive = no such curve, though single readings can be large; an effect the other way counts as inactive or inconclusive. Potency is the fitted concentration of half-maximal effect.

SMILES	ELG1 genotox	SMN2 splice up	FLuc counter	Luc counter	NPC1 promoter act	Rab9 prom act
O=S(=O)(/N=C(/NC(=S)Nc1ccccc1)c1ccccc1)c1ccc(Cl)cc1	u	x	24µM*	x	22%	27%
CN(C)c1cccc(C(=O)Nc2ccc(-c3nc4ccccc4s3)cc2)c1	x	x	5.4µM*	x	x	x
CCN(CC)S(=O)(=O)c1ccc(C(=O)OCC(=O)Nc2ccc(-c3nc4ccc(C)cc4s3)cc2)cc1	1.6µM*	1µM*	2.7µM*	-3%	0.4µM*	0.45µM*
Cc1nnc(SC(C)C(=O)Nc2ccc3c(c2)OCCO3)s1 (stereo unspecified)	5%	22%	u	2%	1%	-2%
Cc1ccc(/C=N\NC(=O)/C(=C\Nc2nccc(C)n2)NC(=O)c2ccccc2)cc1	-3%	x	15µM*	x	-4%	-2%
COc1cc(C(=O)COC(=O)c2ccco2)cc(OC)c1OC	11%	x	x	x	x	x
COc1ccccc1NC(=O)C(=O)NCC(c1ccc2c(c1)OCO2)N1CCOCC1 (stereo unspecified)	x	x	0%	x	x	x
Nc1ccc(C2=Nc3cccc4cccc(c34)N2)cc1	-1%	x	21µM*	u	21%	9%
c1ccc2oc(C3=NNC(=NC4CC4)SC3)cc2c1	u	1µM*	0.76µM*	u	0.28µM*	0.32µM*
N#C/C(=C\c1ccc(OC(=O)c2ccc(Cl)s2)cc1)c1nc2ccccc2[nH]1	u	18µM*	-2%	2%	21%	u
O=C(Oc1ccccc1)N1CCCC1	0%	x	-1%	x	7%	2%
COc1ccc(-c2c(C#N)c(SCC(=O)Nc3cccc(Cl)c3)nc(C)c2C(=O)Nc2ccccc2)cc1OC	x	18%	-1%	x	x	x
CC(C)C(NC(=S)Nc1ccccc1)C(=O)O (stereo unspecified)	-1%	3.2µM*	4%	-4%	1%	-1%
Cc1cccc(-c2nnc(NC(=O)c3ccco3)s2)c1	21µM*	x	11µM*	x	2.8µM*	3.2µM*
O=C(c1cccs1)c1coc2ccc(O)cc12	u	-7%	u	-17%	-1%	16%
COc1cc(C(=O)NCc2ccc(OCCN(C)C)cc2)cc(OC)c1OC	23µM*	u	4%	-4%	-4%	-1%
COc1cc(Br)c(C2CC(=O)Nc3cc4c(cc32)OCCO4)cc1OC (stereo unspecified)	x	8%	-1%	x	x	x
COc1cc(NC(=O)N(Cc2ccco2)C2CCN(C(C)=O)CC2)cc(OC)c1OC	x	x	4%	x	x	x
Cc1cc(C)c(NC(=O)c2sc3nc(C)cc(C)c3c2N)c(C)c1	x	-2%	-4%	x	x	x
CCc1c(C)nc2ncnn2c1Nc1ccc(C(C)=O)cc1	18µM*	16%	27µM*	3%	27%	13%
Cc1cccnc1NC(=O)c1cc2ccccc2oc1=O	2.1µM*	20µM*	0.6µM*	-19%	1.8µM*	1µM*
CN(C)S(=O)(=O)c1ccc2nc(NC(=O)c3cccnc3)sc2c1	x	14µM*	3.8µM*	-1%	x	x
Cc1csc(NC(=O)/C=C/c2ccc(C)o2)n1	18%	20µM*	11µM*	0%	15%	27%
COc1cc(NC(=O)CN2Cc3ccccc3C2=O)cc(OC)c1OC	x	x	2%	x	x	x
CCc1cc2c(Sc3nc4ccccc4s3)ncnc2s1	0%	x	11µM*	-2%	-23%	-2%[1.84 µM]
O=C(Nc1nccs1)c1ccc(N2C(=O)[C@@H]3[C@H](C2=O)[C@H]2C=C[C@@H]3C2)cc1	u	x	27µM*	x	2.5µM*	3.5µM*
O=C1NN(c2ccc(Br)cc2)C(=O)/C1=C\c1ccc(O)cc1O	-3%	x	u	x	7%	4%
